Laboratory results as given in PubChem BioAssay AID2521 (Sanford-Burnham Center for Chemical Genomics, 2010).
Among all 330,000 compounds or so, about 1,100 (0.33%) were called active.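 How the source made its calls: active means inhibition above about 40% at 20 µM (limit read from the data); inactive means the rest.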 What follows is part of a selection rich in actives, with near analogues and random picks from the rest.

Molecular target: Apelin receptor (Homo sapiens) (UniProt P35414)
Assay: antagonists of human apelin receptor APJ, primary screen, CHO-K1 cells, beta-arrestin complementation, luminescence (AID 2521);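 further: cells challenged with 10 nM apelin-13 agonist together with compound; plate controls were apelin-13 plus DMSO wells for no effect and DMSO wells lacking apelin-13 for full effect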
Details: at 20 µM, active compounds read high

Chain of Apelin receptor (Homo sapiens) (P35414 whole entry, looked up): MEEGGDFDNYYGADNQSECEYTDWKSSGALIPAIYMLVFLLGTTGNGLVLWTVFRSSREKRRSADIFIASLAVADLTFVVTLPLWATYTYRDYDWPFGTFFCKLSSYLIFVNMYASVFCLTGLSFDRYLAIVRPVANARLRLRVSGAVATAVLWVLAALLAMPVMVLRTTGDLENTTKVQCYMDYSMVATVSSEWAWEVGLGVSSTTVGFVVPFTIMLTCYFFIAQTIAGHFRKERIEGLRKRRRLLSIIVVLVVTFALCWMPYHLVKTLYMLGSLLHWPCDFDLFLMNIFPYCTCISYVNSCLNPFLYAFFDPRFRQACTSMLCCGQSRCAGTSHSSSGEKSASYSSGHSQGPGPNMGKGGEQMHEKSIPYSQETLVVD

inhibition, inactive:
O=C(Nc1c2c(nn1-c1cccc(Cl)c1)CS(=O)(=O)C2)c1cccs1 -12.4%, O=C1Oc2ccccc2C(=O)/C1=C/c1ccccc1O 3.82%, COC(=O)c1nc2n(n1)C(c1ccc([N+](=O)[O-])cc1)C(C(=O)Nc1ccc(Cl)cc1)=C(C)N2 (stereo not drawn) 2.59%, Cn1cccc1C(=O)OCC(=O)c1ccc(Br)s1 6.14%, COc1ccc(C(=O)C[n+]2ccc(N)c(C)c2C)cc1 4.36%, CCCOc1ccc(N2CC(C(=O)Nc3ccccn3)CC2=O)cc1 (stereo not drawn) -12.1%, CCc1ccc(CNC(=O)C2CCCN(c3nc4ccccc4o3)C2)cc1 (stereo not drawn) -5.94%, Cc1cnc(NC(=O)c2ccccn2)s1 9.6%, CCOC(=O)C1=C(NC(=S)NC(=O)c2ccccc2)c2ccccc2CC1(C)C -12.1%, CC(=O)Nc1ccc(S(=O)(=O)Nc2nc3n(n2)C(c2ccccc2)CC(=O)N3)cc1 (stereo not drawn) -9.74%, Cc1cccc(NC(=O)c2sc3nc(N4CCOCC4)c4c(c3c2N)CCCC4)c1 0.268%, COc1ccc(CNc2cc(C)cc(C)c2)cc1OC -9.47%, Cc1cc2c(c(=O)n1C)C(C(C)C)C(C#N)=C(N)O2 (stereo not drawn) -2.07%, Nc1nc(SCC(=O)NNc2c(Cl)cc(Cl)cc2Cl)n[nH]1 -14.8%, CCOC(=O)c1cnc2nc(SCc3ccccc3Cl)[nH]n2c1=O -11.5%, CC(=O)C1=C(O)C(=O)N(c2cccnc2)C1c1ccc([N+](=O)[O-])cc1 (stereo not drawn) 5.89%, Cc1cccc(N2CCN(S(=O)(=O)c3ccc4[nH]c(=O)c(=O)[nH]c4c3)CC2C)c1 (stereo not drawn) 0.293%, COc1ccc(-n2nc(C(=O)NCC(=O)N3CCC(C(N)=O)CC3)c3ccccc3c2=O)cc1OC -0.314%, CCOc1ccc(S(=O)(=O)Nc2ccc(S(=O)(=O)Nc3cc(OC)ccc3OC)cc2)cc1 15.7%, Cc1ccc(C(=O)N(CN2CCCC2=O)c2ccc(F)cc2)cc1 -13.9%, Cc1ccc(C(=O)COC(=O)c2cccc(N3C(=O)c4c(C)nc5ccccc5c4C3=O)c2)cc1C -8.71%, CN(C)CCOc1cccc(Br)c1 7.12%, CCOC(=O)CCNC(=O)N1CCCC(C(=O)c2ccccc2SC)C1 (stereo not drawn) -13.5%, COc1ccc(/C=N/N=C2/C(=O)Nc3ccccc32)cc1O -11.9%, Clc1ccc(Cn2ncc3c(NCc4cccnc4)ncnc32)cc1 -0.393%, O=C(Cc1c(Cl)cccc1Cl)NC1CC1 14.9%, O=C1/C(=C/c2coc3ccc(O)cc3c2=O)SC(=S)N1c1ccccc1 29.3%, Cn1c(=O)c2c(-c3cccc(Br)c3)c(C#N)c(N)nc2n(C)c1=O -4.62%, COc1cc2ccccc2cc1C(=O)Nc1nc(C)c(C(C)=O)s1 1.17%, COc1ccc(C(=O)NCC(=O)N/N=C/c2ccc([N+](=O)[O-])o2)cc1OC -1.61%, Cc1cc(C(=O)CC#N)c(C)n1-c1c(C)n(C)n(-c2ccccc2)c1=O 9.25%, CCN(CC)CCCSc1nc2ccccc2s1 5.23%, CNC(=O)Nc1cc(C(C)(C)C)no1 8.23%, Cc1ccc(-n2c(C)cc(C(=O)CSc3nnc4ccccn34)c2C)cc1 -19.2%, CCCCCCNC(=O)CSc1nccn1Cc1ccccc1 15.6%, CCCCC(=O)Nc1c2c(nn1-c1ccc([N+](=O)[O-])cc1)CS(=O)(=O)C2 9.67%, CNC(=O)c1sc(NCc2ccccc2OC)nc1C -1.64%, Cc1nc2nc(CSc3nc4ccccc4s3)cc(=O)n2[nH]1 -6.29%, COc1cccc(/C=C2/SC(=S)N(CC(=O)NC3C=CS(=O)(=O)C3)C2=O)c1 (stereo not drawn) 2.32%, Cc1ccc(S(=O)(=O)N2CCN(CC(=O)N/N=C/c3cc([N+](=O)[O-])ccc3Cl)CC2)cc1 -9.95%, Cc1ccc(/C=N/NC(=S)Nc2cccc(S(=O)(=O)N(C)C)c2)o1 -8.56%, CCOC(=O)c1c(/N=C/C2C(=O)CC(C)(C)CC2=O)sc(C)c1C 3.91%, O=C(CSc1nnnn1C1CCCC1)N1CCCCC1 -7.07%, Cc1ccc(C)c2[nH]c(=O)c(CN(Cc3cccnc3)C(=S)NCc3ccco3)cc12 5.44%, Cn1c(N)cc(-c2ccc(F)cc2)c(C#N)c1=O 16%, C[C@H](NC(=O)c1nc[nH]c1C(=O)NCC(=O)OC(C)(C)C)C(=O)OCc1ccccc1 -0.246%, COc1cccc(C(=O)N/N=C(\C)c2cccc(NC(=O)c3ccc(F)cc3)c2)c1OC -21.2%, COc1cccc(CNC(=O)C(=O)NCCC2CCCCN2S(=O)(=O)c2ccc(C)cc2)c1 (stereo not drawn) -56.9%, Cc1c(NC(=O)CSc2cccc3cccnc23)c(=O)n(-c2ccccc2)n1C 21.8%, Cc1nc2cc(NCc3cccs3)ccc2n1C 1.26%, O=C(CC1SC(=Nc2ccccc2)N(Cc2ccccn2)C1=O)Nc1cccc(Cl)c1 (stereo not drawn) 0.604%, COC(=O)c1ccccc1NC(=O)C1CCN(C(=O)N2CCOc3ccccc32)CC1 4.33%, COc1ccc(N2CCN(C(=O)CCSCc3ccccc3F)CC2)cc1 -13.7%, Cc1c(C(=O)N2CCCc3ccccc32)sc2nc(-c3ccccc3)cn12 21%, COc1cc2c(cc1OC)C(C)N(S(=O)(=O)c1cnc(Cl)c(Cl)c1)CC2 (stereo not drawn) -23.5%, CC1=C(C(=O)Nc2cc(C)ccn2)C(c2cnn(C)c2)C2=C(CC(c3ccccc3)CC2=O)N1 (stereo not drawn) -2.45%, CN(C(=O)COC(=O)Cn1cnc2c1c(=O)n(C)c(=O)n2C)C1(C#N)CCCCC1 -8.66%, CC1CCN(C(=O)c2cc3nc(C4CC4)cc(C(F)(F)F)n3n2)CC1 1.74%, O=[N+]([O-])c1cc(S(=O)(=O)CCCN2CCOCC2)ccc1F -24.6%, CSCCC(NC(=O)COc1ccccc1)C(=O)OCCOc1ccc(Br)cc1 (stereo not drawn) 0.665%, O=C(Nc1ccc([N+](=O)[O-])cc1)C1(c2ccccc2)CCOCC1 4.46%, CC(=O)c1c(C)[nH]c(C(=O)CN2C(=O)NC(C)(C)C2=O)c1C 8.53%, COc1cccc(CC2(CO)CCN(Cc3cnc(-c4cccc(C)c4)nc3)CC2)c1 -17.4%, COCC(C)OC(=O)c1c(N)n(CCCN2CCOCC2)c2nc3ccccc3nc12 (stereo not drawn) 10.9%, O=S(=O)(NCCc1ccc(F)cc1)c1cccc2cccnc12 9.75%, COc1ccc(C(=O)NCC(=O)N/N=C/c2cccnc2)cc1 4.23%, Cc1ccc(NC(=S)N(CCCN2CCCC2)Cc2cccn2Cc2ccc(Cl)cc2)cc1 -11.3%, CC(C)C[C@@H](N)c1nnc(SCC(=O)c2ccc(Cl)cc2)o1 6.62%, Cc1ccc(N=Cc2c(O)n(-c3nccs3)c(=O)c3ccccc23)c(C)c1 -0.923%, CCOc1ccc(NS(=O)(=O)c2ccc(Cl)c(C(=O)N(C)Cc3cccnc3)c2)cc1 6.06%, COc1ccc(S(=O)(=O)n2cnc3ccccc32)c(C)c1 2.56%, O=C(c1ccc(Cl)s1)N(Cc1nnc(-c2ccccc2Cl)o1)C1CC1 -57.5%, CSC1=N/C(=C\C=C\c2cccs2)C(=O)S1 5.36%, O=C(O)CC1S/C(=N\N=C/c2ccccc2O)N(c2ccc(O)cc2)C1=O (stereo not drawn) -8.74%, CC(C)(C)OC(=O)C[C@@H]1C/C=C\C[C@@H](CC(=O)NCCO)C(=O)N[C@H](Cc2c[nH]c3ccccc23)COC1=O 0.599%, CC(=O)Nc1ccc(NC(=O)CSC2=NS(=O)(=O)c3ccccc3N2)cc1 17.4%, COc1ccc(OC(C)C(=O)Nc2cccnc2)cc1 (stereo not drawn) 15.8%, O=C(NCCCc1ccccc1)C1CCC(=O)N(CCc2ccc(Cl)cc2)C1 (stereo not drawn) 4.1%

inhibition, active:
CSCCC(NC(=O)COc1ccccc1)C(=O)OCC(=O)c1cc2ccccc2o1 (stereo not drawn) 56.3%, CC1CC2=C(CC1/C=N/NC(N)=S)C(C)(C)CCC2 (stereo not drawn) 49.2%, CN=C1C=C/C(=N/N=c2\ccn(O)cc2C)C=C1C 46%, CC(=O)C1=C(O)C(=O)N(c2ccc(S(N)(=O)=O)cc2)C1c1ccccc1F (stereo not drawn) 59%, CN1/C(=c2/s/c(=C3/C(=O)N(c4ccccc4)NC3=Nc3ccccc3)n(C)c2=O)C(C)(C)c2ccccc21 40.6%, O=C(CCc1nc2ccccc2c(=O)[nH]1)OCC(=O)c1cccc(Cl)c1 46%, COc1cccc2sc(Nc3nc(C)c(C(C)=O)s3)nc12 60.9%, COc1cc(/C=N\NC(=O)CNC(=O)c2cccc([N+](=O)[O-])c2)ccc1O 53.6%, COc1ccc(-c2csc(Cc3nc(O)cs3)n2)cc1 66.3%, CC(=O)/C(=N\Nc1ccc(Cl)cc1Cl)Sc1cccc2cccnc12 50.3%, C=CCn1c(N)c(C(=O)OCC(C)C)c2nc3ccccc3nc21 74.2%, O=C(CCl)NNc1cccc(Cl)n1 47.2%, Cc1cccc2cc3c(N)c(C(=O)N4CCCc5ccccc54)sc3nc12 95.8%, Cc1csc(NC(=S)Nc2cccc(Cl)c2)n1 40.6%, CN(C)S(=O)(=O)c1cccc(NC(=S)N/N=C/C(=O)c2ccccc2)c1 41.5%
